Test systems include RPMI-8226 leukemia; OVCAR-8 ovarian; OVCAR-5 ovarian; OVCAR-4 ovarian; SK-OV-3 ovarian; IGROV1 ovarian; OVCAR-3 ovarian; HS 578T breast; NCI/ADR-RES ovarian; T-47D breast; BT-549 breast; MDA-MB-435 melanoma; SW-620 colon; MCF7 breast; HCT-116 colon; HCC-2998 colon; KM12 colon.
Common to all, as to experiment: NCI-60 one-dose screen, 48 h (100 = growth as untreated, 0 = no growth, -100 = all killed)
Common to all, as to details: 10 µM unless noted

SMILES strings stand for the structures. The panel holds about 83,000 compounds, 20% with a hit somewhere; the sample as a whole holds those more often.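 96-well plates, one dose, 48 hours. Percent growth reported; active if below 10.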 Values without a mark were called inactive. The source made the active and inactive calls.

As to `O=c1ccn(C2CCCO2)c(=O)[nH]1` (stereo not drawn), the growth was 108% in the assay on RPMI-8226 leukemia; 102% in the assay with OVCAR-8 ovarian; 111% with OVCAR-5 ovarian; 119% with OVCAR-4 ovarian; 112% in the assay on SK-OV-3 ovarian; 114% in the assay with IGROV1 ovarian. Besides, the growth is 115% with OVCAR-3 ovarian; 112% in the assay on HS 578T breast; 110% with NCI/ADR-RES ovarian; 105% in the assay on T-47D breast; 118% with BT-549 breast; 103% with MDA-MB-435 melanoma. Also, the growth was 102% with SW-620 colon; 99.4% in the assay on MCF7 breast; 97.2% in the assay with HCT-116 colon; 104% in the assay with HCC-2998 colon; 108% in the assay on KM12 colon.
Turning to `Cc1[nH]n(C(N)=S)c(=O)c1N=Nc1ccc(F)c(Cl)c1`, the growth in the assay with RPMI-8226 leukemia is 78.2%; in the assay with OVCAR-8 ovarian it was 91.2%; in the assay on OVCAR-5 ovarian it was 102%; with OVCAR-4 ovarian it was 94.9%; in the assay with SK-OV-3 ovarian, 280%; with IGROV1 ovarian it was 102%. Further, the growth is 88.3% with OVCAR-3 ovarian; 127% in the assay with HS 578T breast; 117% in the assay with NCI/ADR-RES ovarian; 249% with T-47D breast; 143% in the assay on BT-549 breast; 107% in the assay with MDA-MB-435 melanoma. Further, the growth is 111% in the assay on SW-620 colon; 103% in the assay on MCF7 breast; 95.5% with HCT-116 colon; 95.7% in the assay on HCC-2998 colon; 90% in the assay on KM12 colon.
For the compound `CC(=O)c1ccc2c3c(n(C)c2c1)CCCC3`, the growth is 90.2% in the assay on RPMI-8226 leukemia; 106% with OVCAR-8 ovarian; 91.7% in the assay on OVCAR-5 ovarian; 106% in the assay with OVCAR-4 ovarian; 110% in the assay on SK-OV-3 ovarian; 104% with IGROV1 ovarian. The growth in the assay on OVCAR-3 ovarian was 111%; in the assay with HS 578T breast, 141%; with NCI/ADR-RES ovarian, 96.9%; with T-47D breast it was 109%; in the assay with BT-549 breast, 96.5%; in the assay with MDA-MB-435 melanoma it was 97.8%. Also, the growth in the assay on SW-620 colon was 110%; in the assay with MCF7 breast, 95.9%; in the assay on HCT-116 colon, 99.1%; in the assay on HCC-2998 colon, 93.7%; with KM12 colon, 112%.
For the compound `CN(C)c1ccc2[nH]c3c(C(N)=O)cc(=O)c(=O)c=3oc2c1`, the growth in the assay with RPMI-8226 leukemia was 5% (active); in the assay with OVCAR-8 ovarian it was 25.4%; with OVCAR-5 ovarian it was 89%; in the assay on OVCAR-4 ovarian, 49.1%; in the assay on SK-OV-3 ovarian it was 82%; with IGROV1 ovarian, 32.5%. Further, the growth in the assay on OVCAR-3 ovarian was -9.97% (active); in the assay on HS 578T breast, 20.4%; with NCI/ADR-RES ovarian, 58.1%; in the assay with T-47D breast, 18.1%; with BT-549 breast, 45.9%; in the assay with MDA-MB-435 melanoma, -70.1% (active). For the same compound, the growth in the assay with SW-620 colon was 33.8%; in the assay with MCF7 breast, 2.37% (active); with HCT-116 colon, -10.1% (active); in the assay on HCC-2998 colon it was 97.7%; in the assay with KM12 colon, 96.3%.
In the case of `O=C(Nc1ccc(OCc2nnc(-c3ccccc3)o2)c(F)c1)Nc1ccc(Cl)c(C(F)(F)F)c1`, the growth in the assay with RPMI-8226 leukemia was -21% (active); with OVCAR-8 ovarian, 24.5%; in the assay on OVCAR-5 ovarian it was 64.5%; in the assay on OVCAR-4 ovarian, 26.8%; with SK-OV-3 ovarian, 52.4%; in the assay on IGROV1 ovarian, 36.3%. The growth in the assay with OVCAR-3 ovarian is 15.4%; in the assay on HS 578T breast, 35.6%; in the assay on NCI/ADR-RES ovarian it was 17.8%; in the assay on T-47D breast, 14.9%; with BT-549 breast it was 68.3%; in the assay on MDA-MB-435 melanoma, 27.5%. In addition, the growth with SW-620 colon was 17.6%; in the assay on MCF7 breast, 8.14% (active); in the assay with HCT-116 colon, 9.64% (active); in the assay with HCC-2998 colon, 14.4%; in the assay with KM12 colon, 1.65% (active).
For `Nc1ccc(C2=Nc3cccc4cccc(c34)S2)cc1`, the growth in the assay on RPMI-8226 leukemia was 81.8%; with OVCAR-8 ovarian it was 93.6%; in the assay with OVCAR-5 ovarian it was 73.2%; in the assay on OVCAR-4 ovarian, 85.3%; in the assay on SK-OV-3 ovarian it was 103%; in the assay on IGROV1 ovarian, 67.5%. Further, the growth was 87.9% with OVCAR-3 ovarian; 92.2% in the assay on HS 578T breast; 107% in the assay with NCI/ADR-RES ovarian; 8.57% (active) in the assay on T-47D breast; 83.4% with BT-549 breast; 98.3% in the assay on MDA-MB-435 melanoma. Moreover, the growth in the assay on SW-620 colon is 97.2%; with MCF7 breast, 45.2%; in the assay with HCT-116 colon, 81.7%; with HCC-2998 colon, 61.4%; in the assay with KM12 colon it was 76.5%.
With `C[C@]12CC[C@@H]3c4ccc(O)cc4CC[C@H]3[C@@H]1CC[C@@H]2NS(=O)(=O)c1cccc(Br)c1`, the growth is 44.4% in the assay on RPMI-8226 leukemia; 67% in the assay on OVCAR-8 ovarian; 97.7% in the assay with OVCAR-5 ovarian; 53.9% with OVCAR-4 ovarian; 90.7% in the assay on SK-OV-3 ovarian; 53.1% with IGROV1 ovarian. Moreover, the growth in the assay with OVCAR-3 ovarian is 58.8%; in the assay with HS 578T breast, 73.8%; with NCI/ADR-RES ovarian, 56.2%; in the assay with T-47D breast, 37.4%; in the assay on BT-549 breast, 69.2%; with MDA-MB-435 melanoma it was 48.4%. Moreover, the growth with SW-620 colon was 81.4%; with MCF7 breast it was 37.5%; in the assay with HCT-116 colon, 44.2%; in the assay on HCC-2998 colon it was 89.4%; in the assay with KM12 colon, 51.2%.
With `O=[N+]([O-])c1ccc(Oc2cccc(C(F)(F)F)c2)c([N+](=O)[O-])c1`, the growth in the assay with RPMI-8226 leukemia is 79.3%; in the assay with OVCAR-8 ovarian, 12.7%; with OVCAR-5 ovarian, 68.1%; with OVCAR-4 ovarian, 98.2%; with SK-OV-3 ovarian, 44.5%; with IGROV1 ovarian, 12.3%. The growth in the assay on OVCAR-3 ovarian is 44.9%; in the assay with HS 578T breast, 105%; with NCI/ADR-RES ovarian, 29.1%; in the assay with T-47D breast it was 48%; with BT-549 breast it was 3.1% (active); in the assay with MDA-MB-435 melanoma it was -16.6% (active). Also, the growth in the assay on SW-620 colon was 13.5%; with MCF7 breast, 112%; in the assay with HCT-116 colon it was 3.46% (active); with HCC-2998 colon it was 92.5%; with KM12 colon it was 86.2%.
On to `CC(C)[O-].CC(C)[O-].CN(CCN(C)Cc1cc(F)cc(F)c1[O-])Cc1cc(F)cc(F)c1[O-].[Ti+4]`, for which the growth was 32.9% in the assay with RPMI-8226 leukemia; 10.6% in the assay with OVCAR-8 ovarian; 12.4% in the assay with OVCAR-5 ovarian; 14% with OVCAR-4 ovarian; 16.4% in the assay with SK-OV-3 ovarian; -42.2% (active) in the assay with IGROV1 ovarian. Also, the growth in the assay with OVCAR-3 ovarian was 4.78% (active); with HS 578T breast it was -16% (active); with NCI/ADR-RES ovarian, 11.2%; in the assay with T-47D breast it was 9.18% (active); in the assay with BT-549 breast, -1.16% (active); with MDA-MB-435 melanoma it was -24.5% (active). The growth with SW-620 colon was 0.502% (active); in the assay with MCF7 breast, -42.2% (active); with HCT-116 colon it was -0.794% (active); with HCC-2998 colon, 57%; in the assay on KM12 colon, -30.7% (active).

Source of the values: PubChem BioAssay (NCI).
